Compounds with a hit are over-represented: about 0.61% of the library has one in this group of screens.
Y pestis TopoI: Yersinia pestis topoisomerase I inhibitors, primary screen, biochemical, cleavage product accumulation, plate reader, single point; DNA topoisomerase I (Yersinia pestis CO92); Y. pestis Topo-I cleavage product accumulation; activity, % at 10 µM; 360,000 tested, 0.064% active; AID 504884, 2011; in the data active = activity above about 50%, passing the limit was not always enough; inconclusive = no clear call, values can overlap the other calls
Vc quorum ag: inducers of Vibrio cholerae quorum light production without autoinducers, primary screen, BH1578 luxS cqsA deficient, single point | V. cholerae BH1578 lux reporter, luminescence, 6 h | activation, % at 18.7 µM | 350,000 tested, 0.16% active; in the data active = activation mostly above about 9.7%, no sharp cut-off; inconclusive = no clear call, values can overlap the other calls; inactive = mostly below about 3.7%
FadD28 FP inh: inhibitors of FadD28 bisubstrate probe binding, primary screen, biochemical, fluorescence polarization, single point. Mycobacterium tuberculosis FadD28 fatty-acid-AMP ligase. AID 588549, 2011. 360,000 tested, 0.22% active. inhibition, % at 12.5 µM; in the data active = inhibition above about 8.5%, passing the limit was not always enough; inconclusive = no clear call, values can overlap the other calls
Mtb BioA inh: M. tuberculosis BioA enzyme inhibitors, primary screen, biochemical, plate reader, single point, HTS | 360,000 tested, 0.096% active | inhibition, % at 9.99 µM | 7,8-diaminopelargonic acid synthase BioA (Mycobacterium tuberculosis) | purified M. tuberculosis BioA enzyme | AID 602481, 2012; in the data active = inhibition above about 40%; inconclusive = no clear call, values can overlap the other calls
TcdB GH inh: TcdB glycohydrolase inhibitors, primary screen, biochemical, single point, plate reader | Toxin B (Clostridioides difficile), P18177 | AID 652162, 2013 | TcdB glycohydrolase enzymatic assay | inhibition, % at 9.99 µM | 350,000 tested, 0.24% active; in the data active = inhibition above about 10%
Numbers without * were called inactive; i = inactive; u = inconclusive; x = no result shown.

SMILES	Y pestis TopoI	Vc quorum ag	FadD28 FP inh	Mtb BioA inh	TcdB GH inh
Cc1cccc(-c2ccc([C@@H]3[C@H](CO)N4CCCCN(S(=O)(=O)c5cn(C)cn5)C[C@@H]34)cc2)c1	x	x	x	-1	1
O=C(CCSCc1ccc(Cl)cc1)NCCC1=CCCCC1	65*	i	-1	x	0
CC(=NO)C1CCC2C3CCC4=CC(=NO)CCC4(C)C3C(O)CC12C (stereo not given)	15	17*	0	0	2
N#C[C@@H]1N[C@@H](CO)[C@@H]1c1ccc(C#CC2CCCC2)cc1	x	x	x	1	0
C[C@H](CO)N1C[C@H](C)[C@@H](CN(C)S(=O)(=O)c2ccccc2)Oc2ncc(C#CCN(C)C)cc2C1=O	x	x	x	1	0
N#CCC(=O)NCC1(c2ccccc2)CCCC1	-2	25*	-2	1	x
Cc1cc(N/N=C/c2ccc(O)cc2)c2cccc(C)c2n1	-36	-1	-5	-1	11*
C[C@@H]1CN([C@@H](C)CO)C(=O)c2cc(NC(=O)Nc3ccc(C(F)(F)F)cc3)ccc2O[C@@H](C)CCCCO[C@@H]1CN(C)Cc1ccc2c(c1)OCO2	x	x	x	-4	0
COCC(=O)N1CC2(C1)[C@@H](c1ccccc1)[C@@H](CO)N2CCC(F)(F)F	x	x	x	x	0
O=C1C[C@@](C(=O)NCCN2CCOCC2)(c2ccc([N+](=O)[O-])cc2)[C@@H](c2ccc(CO)cc2I)N1CC12CC3CC(CC(C3)C1)C2	x	x	x	1	1
Cn1c(=O)c2c(ncn2Cc2ccc(Cl)cc2)n(C)c1=O	-8	0	16*	x	2
COC(=O)C[C@H]1CC[C@@H]2[C@@H](COc3ccc(NC(=O)c4ccc(OC)cc4)cc3C(=O)N2C)O1	x	x	x	0	12*
Cc1cccc(-c2nnc(SCC#N)n2Cc2ccccc2)c1	-2	i	-3	15	x
CC(C)c1cc(CN2CCN(Cc3ccc(F)c(F)c3)C(CCO)C2)[nH]n1 (stereo not given)	-3	i	-1	3	10*
O=c1oc(-c2ccc(O)c(O)c2)cc2cccc(O)c12	-21	0	2	1	1
C=CCn1c(SCC(=O)N2CC(=O)Nc3ccccc32)nc2scc(-c3ccccc3)c2c1=O	29	0	-4	0	16*
CCOC(=O)c1ccc2nc(C)c(C)nc2c1	-2	i	-2	x	1
NS(=O)(=O)c1ccc(CNC(=O)C(Cc2ccccc2)NS(=O)(=O)c2ccccc2F)cc1 (stereo not given)	11	i	16*	x	1
O=C(Nc1ccc(F)cc1)N[C@@H]1C=C[C@@H](CC(=O)N2CCCCC2)O[C@H]1CO	x	x	x	2	0
CC[n+]1c(-c2ccccc2)c2cc(N)ccc2c2ccc(N)cc21	-38	i	15*	x	2
CCc1c(C(=O)NNC(=S)Nc2ccc(S(=O)(=O)Nc3ncccn3)cc2)csc1C	1	i	9.6*	0	0
O=C1NN(c2ccc(F)c(Cl)c2)C(=O)/C1=C\c1cccc(OC(=O)c2cccs2)c1	-31	-1	26*	-1	x
NNC(=O)CCc1nc2ccc(O)cc2[nH]1	1	0	-2	1	14*
Cc1ccc(S(=O)(=O)Nc2ccc3c(c2)CC(=O)N([C@H](C)CO)C[C@H](C)[C@@H](CN(C)Cc2ccncc2)O3)cc1	x	x	x	-1	2
CN1C(=O)c2cc(NC(=O)C3CCCC3)ccc2OC[C@H]2O[C@@H](CC(=O)Nc3ccccc3)CC[C@H]21	x	x	x	9	1
SMILES	Y pestis TopoI	Vc quorum ag	FadD28 FP inh	Mtb BioA inh	TcdB GH inh
C[C@H](CO)N1C[C@H](C)[C@H](CN(C)C(=O)C2CC2)Oc2ncc(C#Cc3ccccc3F)cc2C1=O	x	x	x	3	0
CCOC(=O)C1=C(CN2CCN(C(=O)c3ccco3)CC2)NC(=O)NC1c1ccc(OC(C)C)cc1 (stereo not given)	25	0	-1	44*	2
COC(=O)c1c(NC(=O)CCc2ccc(C)o2)sc(C)c1C	5	i	-2	0	x
CCOC(=O)C1CCCN(C(=O)C2c3ccccc3Oc3ccccc32)C1 (stereo not given)	12	0	10*	x	x
O=C(COC(=O)c1c[nH]c2ccccc12)NC1CCCC1	-2	i	-3	0	0
O=C(C[C@@H]1C[C@H]2c3cc(NC(=O)c4ccc5c(c4)OCO5)ccc3O[C@H]2[C@H](CO)O1)NCc1cccc(F)c1	x	x	x	4	18*
CCCC(=O)Nc1ccc2c(c1)C(=O)N(C)[C@H]1CC[C@@H](CC(=O)N3CCc4ccccc4C3)O[C@H]1CO2	x	x	x	4	x
O=C(O)C1Nc2c(Cl)cc(Cl)c(Cl)c2C2C=CCC12 (stereo not given)	-18	0	7	-1	0
Cn1c(Cn2cnc3ccccc32)nc2ccccc21	-8	0	-1	-5	x
O=C(C1CC1)N1CC2(C1)[C@H](c1ccccc1)[C@H](CO)N2Cc1cncnc1	x	x	x	x	1
CCSc1ccc(C(=O)NCC(=O)O)cc1	5	i	-2	-1	0
COc1cccc(N2C(=O)NC(=O)/C(=C/c3ccc([N+](=O)[O-])s3)C2=O)c1	-9	0	18*	2	0
CC(C)c1csc(CN2CCN(Cc3ccc(F)c(F)c3)C(CCO)C2)n1 (stereo not given)	8	i	-1	x	1
CC(=O)Oc1ccc2c(c1)Oc1cc(OC(C)=O)ccc1C21OC(=O)c2ccccc21	22	0	41*	x	x
O=C(N/N=C/c1ccc(O)cc1)c1csc2ccccc12	-5	18*	-4	0	x
C[C@@H]1CN([C@@H](C)CO)C(=O)Cc2cc(NC(=O)NC3CCCCC3)ccc2O[C@H]1CN(C)Cc1ccc(-c2ccccc2)cc1	x	x	x	-3	1
Cn1c2c(c(=O)[nH]c1=O)C(c1ccc(O)cc1)C1=C(N2)c2ccccc2C1=O (stereo not given)	-4	25*	0	4	-2
O=C(O)c1cc(O)c2c(c1)C(=O)c1cc(O)cc(O)c1C2=O	-1	0	13*	4	2
CC(C)CN(C(=O)COC(=O)c1cc2ccccc2cc1O)c1c(N)n(Cc2ccccc2)c(=O)[nH]c1=O	80*	-1	-1	-2	1
CCOC(CCNC(=O)c1cn(CCOC)c(=O)c2c1c1ccccc1n2C)OCC	-7	0	-2	-1	21*
CC[C@H](C)[C@H]1CNC(=S)N1CC1CCN(CCCC2CCCC2)CC1	8	-1	-4	-3	13*
COc1ccc2c3c([nH]c2c1)[C@H](CO)N(C(=O)Nc1ccc(F)cc1)CC31CCN(CC2CC2)CC1	x	x	x	x	0
